Records with an inconclusive call do not appear. Activity calls are given as the source filed them. Unless noted, calls come from the whole dose curve.
How the values were obtained:
[1] = target: Bile acid receptor (Homo sapiens) (UniProt Q96RI1); assay: qHTS assay for small molecule antagonists of farnesoid X receptor signaling (AID 588526); note: potency is the fitted concentration of half-maximal effect
Procedure, shortened: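 Beta-lactamase reporter antagonist mode: HEK293T FXR-UAS-bla cells, titrated compound, CDCA stimulation, 16 h 37 C, CCF4 dye 2 h RT. Data normalized to CDCA 50 uM and DMSO; Hill-fit IC50.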

[2] = target: Bile acid receptor (Homo sapiens) (UniProt Q96RI1); assay: qHTS assay for small molecule agonists of farnesoid X receptor signaling (AID 588527); details: HEK293T FXR-UAS-bla, beta-lactamase ratio, 16 h; activation: stronger effect = higher value;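 note: series mostly up to about 77 µM; 0% = vehicle basal and 100% = reference agonist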
Procedure, shortened: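 Quantitative HTS used FXR-UAS-bla HEK293T cells with 16 h compound incubation at 37 C. EC50 values came from concentration-response curves normalized to chenodeoxycholic acid.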

[3] = target: Glucocorticoid receptor (Homo sapiens) (UniProt P04150); assay: qHTS assay for small molecule agonists of glucocorticoid receptor signaling (AID 588532; active = well fitted curve in the direction sought with a large enough effect in the signal ratio, with a control signal flat; the % refers to the signal ratio;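 note: 100% = dexamethasone at 0.1 µM and 0% = DMSO only wells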); details: HeLa MMTV-bla, beta-lactamase ratio, agonist, 18 h; activation: stronger effect = higher value, percent of dexamethasone control, DMSO zero
Glucocorticoid receptor (Homo sapiens), sequence (P04150 whole entry, looked up): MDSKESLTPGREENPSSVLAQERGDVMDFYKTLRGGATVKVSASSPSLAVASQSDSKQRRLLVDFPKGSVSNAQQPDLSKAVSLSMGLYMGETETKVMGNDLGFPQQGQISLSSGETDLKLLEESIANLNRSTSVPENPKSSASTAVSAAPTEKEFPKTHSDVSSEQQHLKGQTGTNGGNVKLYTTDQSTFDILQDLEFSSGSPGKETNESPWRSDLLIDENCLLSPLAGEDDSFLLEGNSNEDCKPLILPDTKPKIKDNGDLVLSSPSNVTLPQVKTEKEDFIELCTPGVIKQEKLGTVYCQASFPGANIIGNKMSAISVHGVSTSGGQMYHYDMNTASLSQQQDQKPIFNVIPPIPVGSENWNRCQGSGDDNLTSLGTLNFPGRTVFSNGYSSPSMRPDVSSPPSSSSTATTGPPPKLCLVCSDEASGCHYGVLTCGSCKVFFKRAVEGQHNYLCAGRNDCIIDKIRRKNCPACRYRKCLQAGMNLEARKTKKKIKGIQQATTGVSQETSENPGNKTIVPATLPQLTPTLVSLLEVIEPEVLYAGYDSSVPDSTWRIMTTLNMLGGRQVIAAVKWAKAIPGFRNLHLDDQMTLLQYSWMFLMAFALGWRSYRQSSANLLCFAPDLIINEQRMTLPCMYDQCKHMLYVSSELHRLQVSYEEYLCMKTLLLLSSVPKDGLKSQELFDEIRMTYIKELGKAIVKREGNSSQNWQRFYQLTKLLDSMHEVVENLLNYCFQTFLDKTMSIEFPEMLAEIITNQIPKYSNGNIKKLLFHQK
Procedure, shortened: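 Using MMTV-bla HeLa cells in medium with 1% stripped FBS and 25 mM HEPES, compounds were titrated and incubated overnight-length (18 h). Beta-lactamase cleavage of CCF4 was quantified by dual-emission fluorescence.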

[4] = target: Peroxisome proliferator-activated receptor gamma (Homo sapiens) (UniProt P37231); assay: qHTS assay for small molecule antagonists of peroxisome proliferator-activated receptor gamma signaling (AID 588537; active = well fitted inhibition curve with a large enough effect in the signal ratio, with a control signal flat, not every such curve was filed as active; the % refers to the signal ratio; note: potency is the fitted concentration of half-maximal effect)
Peroxisome proliferator-activated receptor gamma (Homo sapiens), sequence (P37231 whole entry, looked up): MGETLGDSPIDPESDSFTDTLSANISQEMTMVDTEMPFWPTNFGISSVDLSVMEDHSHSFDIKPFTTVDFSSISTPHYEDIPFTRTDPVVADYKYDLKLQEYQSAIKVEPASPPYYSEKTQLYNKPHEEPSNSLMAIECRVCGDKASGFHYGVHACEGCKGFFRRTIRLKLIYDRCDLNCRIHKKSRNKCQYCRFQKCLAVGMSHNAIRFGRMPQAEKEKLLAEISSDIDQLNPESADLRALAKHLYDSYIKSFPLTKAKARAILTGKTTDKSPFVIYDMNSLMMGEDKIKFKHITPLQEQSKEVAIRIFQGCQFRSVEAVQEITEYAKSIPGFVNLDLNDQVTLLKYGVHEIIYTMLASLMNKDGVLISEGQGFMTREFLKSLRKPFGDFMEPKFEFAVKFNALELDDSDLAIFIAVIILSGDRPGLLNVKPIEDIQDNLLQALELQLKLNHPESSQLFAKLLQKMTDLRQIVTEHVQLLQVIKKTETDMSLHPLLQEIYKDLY
Procedure, shortened: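 Antagonist-mode β-lactamase reporter screen run as a titration series. HEK293 PPARγ-UAS-bla cells are stimulated with rosiglitazone (50 nM final) for 16 h, then CCF4 is read at 460/530 nm. Data are scaled between DMSO and rosiglitazone and fitted to the Hill equation.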

[5] = qHTS assay for small molecule activators of the nuclear factor-kappa B (NF-kB) signaling pathway (AID 651749; active = well fitted activation curve with a large enough effect in the signal ratio; the % refers to the signal ratio; note: series mostly up to about 77 µM; % of control where 0% means no effect); details: NF-kB-bla ME-180 cells, beta-lactamase FRET ratio, 16 h; activation: stronger effect = higher value
Procedure, shortened: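 Activation measured after 16 hr compound treatment at 37C, 5% CO2, of 2,000 ME-180 cells/well stably expressing an NF-kB response element–driven beta-lactamase reporter, via FRET-disruption fluorescence.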

[6] = target: Peroxisome proliferator-activated receptor alpha (Homo sapiens) (UniProt Q07869); assay: qHTS assay for small molecule agonists of the peroxisome proliferator-activated receptor alpha (PPARalpha) signaling pathway (AID 651778; active = well fitted curve in the direction sought with a large enough effect; an effect the other way counts as inactive or inconclusive; note: % of control where 0% means no effect); details: PathHunter PPARalpha complementation, chemiluminescence, 6 h; max response: stronger effect = higher value
Peroxisome proliferator-activated receptor alpha (Homo sapiens), sequence (Q07869 whole entry, looked up): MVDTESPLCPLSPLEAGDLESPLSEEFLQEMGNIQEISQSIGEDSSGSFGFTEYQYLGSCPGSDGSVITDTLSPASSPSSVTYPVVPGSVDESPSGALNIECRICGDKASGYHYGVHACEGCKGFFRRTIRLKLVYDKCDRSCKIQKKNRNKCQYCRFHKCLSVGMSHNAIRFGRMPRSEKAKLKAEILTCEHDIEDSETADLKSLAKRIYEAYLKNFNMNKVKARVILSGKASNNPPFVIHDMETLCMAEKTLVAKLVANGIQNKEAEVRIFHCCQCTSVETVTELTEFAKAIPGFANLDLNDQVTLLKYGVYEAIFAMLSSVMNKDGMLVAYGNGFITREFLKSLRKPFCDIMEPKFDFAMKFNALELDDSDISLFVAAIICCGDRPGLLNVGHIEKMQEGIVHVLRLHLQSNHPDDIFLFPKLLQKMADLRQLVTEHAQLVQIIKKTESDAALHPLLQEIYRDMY
Procedure, shortened: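 Chemiluminescence from complemented enzyme reported PPARalpha activation in cells after 6 hr of compound treatment at 37 C. The detection reagent was incubated for 60 min at room temperature, and compounds were scored as agonists.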

[7] = qHTS assay for small molecule agonists of the antioxidant response element (ARE) signaling pathway measured by Nrf2-dependant transcriptional activity (AID 720636; active = well fitted curve in the direction sought with a large enough effect in the repeat runs; an effect the other way counts as inactive or inconclusive; note: % of control where 0% means no effect)
Procedure, shortened: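 Quantitative HTS format in HepG2 cells stably expressing an ARE-luciferase reporter; 16 hr compound treatment at 37 C, luciferase signal detected with ONE-Glo.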

[8] = qHTS assay for small molecule agonists of the antioxidant response element (ARE) signaling pathway measured by Nrf2-dependant transcriptional activity - cell viability counter screen (AID 720653; active = well fitted curve in the direction sought with a large enough effect in the repeat runs; an effect the other way counts as inactive or inconclusive; note: % is set by controls: 0 for no effect and ±100 for the full control effect); details: ARE-bla HepG2 viability, CellTiter-Glo ATP luminescence, 16 h; max response: stronger effect = lower value
Procedure, shortened: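 Cytotoxicity counter screen: intracellular ATP quantified by CellTiter-Glo luminescence in the same ARE-bla HepG2 plates, after 16 h compound exposure and a 2 h beta-lactamase substrate step.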

[9] = qHTS assay for cell viability of HEK293 cells (AID 743288; active = well fitted curve in the direction sought with a large enough effect; an effect the other way counts as inactive or inconclusive; note: % is set by controls: 0 for no effect and ±100 for the full control effect; nearly all actives have a fitted effect of over 50% in size); details: ATP luminescence (CellTiter-Glo), 18 h; max response: stronger effect = lower value
Procedure, shortened: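 Quantitative high-throughput screen: compounds were pinned onto parental HEK293 cells (2,000 per well) after a minimum 5 h settling at 37 C, incubated 18 h at 37 C, and intracellular ATP measured by luciferase luminescence.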

[10] = qHTS assay for small molecule activators of the human pregnane X receptor (PXR) signaling pathway (AID 720659; call rule not given here; note: 0% is about no effect)
[11] = target: Peroxisome proliferator-activated receptor delta (Homo sapiens) (UniProt Q03181); assay: qHTS assay for small molecule agonists of peroxisome proliferator-activated receptor delta signaling (AID 588534);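 note: 0% = DMSO basal wells and 100% = positive control agonist at 10 µM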
Peroxisome proliferator-activated receptor delta (Homo sapiens), sequence (Q03181 whole entry, looked up): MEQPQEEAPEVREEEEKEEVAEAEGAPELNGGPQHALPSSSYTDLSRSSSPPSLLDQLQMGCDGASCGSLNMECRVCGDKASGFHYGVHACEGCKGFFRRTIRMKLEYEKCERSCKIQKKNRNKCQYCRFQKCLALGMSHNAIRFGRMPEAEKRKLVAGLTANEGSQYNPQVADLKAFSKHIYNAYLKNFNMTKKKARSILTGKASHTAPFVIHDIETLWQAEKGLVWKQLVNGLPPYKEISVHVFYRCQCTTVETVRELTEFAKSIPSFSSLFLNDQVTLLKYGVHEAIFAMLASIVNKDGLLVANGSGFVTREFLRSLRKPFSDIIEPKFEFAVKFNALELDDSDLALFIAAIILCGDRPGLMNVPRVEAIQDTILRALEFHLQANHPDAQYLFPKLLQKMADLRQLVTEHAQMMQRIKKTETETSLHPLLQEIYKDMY
Procedure, shortened: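 Agonist-mode qHTS; reporter cells, 5 hrs 37 C pre-incubation; compound titration, 18 hrs 37 C; CCF4 dye, 2 hrs RT; fluorescence read. EC50/efficacy via Hill fit.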

[12] = qHTS assay for small molecule antagonists of peroxisome proliferator-activated receptor delta signaling (AID 588535; active = well fitted inhibition curve with a large enough effect in the signal ratio, with a control signal flat, not every such curve was filed as active; the % refers to the signal ratio;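 for max response: cells co-treated with a PPAR-delta agonist as stimulator during compound exposure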); details: HEK293T PPARd-UAS-bla, beta-lactamase FRET ratio, 18 h; 460 nm channel
Procedure, shortened: (§1)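 Titrations were run on PPAR-delta-UAS-bla HEK293T cells in charcoal/dextran-stripped serum, incubated 18 h at 37 C. CCF4 fluorescence (460/530 nm) after 2 h RT; Hill equation yields IC50 and maximal response.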

[13] = target: Peroxisome proliferator-activated receptor delta (Homo sapiens) (UniProt Q03181); assay: as above
Procedure, shortened: as §1

[14] = target: Peroxisome proliferator-activated receptor gamma (Homo sapiens) (UniProt P37231); assay: qHTS assay for small molecule agonists of peroxisome proliferator-activated receptor gamma signaling (AID 588536; active = well fitted curve in the direction sought with a large enough effect in the signal ratio, with a control signal flat, not every such curve was filed as active; the % refers to the signal ratio;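 note: 0% = DMSO basal wells and 100% = rosiglitazone at 2 µM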)
Procedure, shortened: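 Using GeneBLAzer HEK293 cells, response was quantified by CCF4 fluorescence and normalized between basal DMSO (0%) and rosiglitazone 2 uM (100%); curves yielded half-maximal stimulation concentration and efficacy.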

[15] = target: Vitamin D3 receptor (Homo sapiens) (UniProt P11473); assay: qHTS assay for small molecule antagonists of vitamin D receptor signaling (AID 588541);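 note: receptor activated by calcitriol during compound treatment; series mostly up to about 77 µM; % is set by controls: 0 for no effect and ±100 for the full control effect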
Vitamin D3 receptor (Homo sapiens), sequence (P11473 whole entry, looked up): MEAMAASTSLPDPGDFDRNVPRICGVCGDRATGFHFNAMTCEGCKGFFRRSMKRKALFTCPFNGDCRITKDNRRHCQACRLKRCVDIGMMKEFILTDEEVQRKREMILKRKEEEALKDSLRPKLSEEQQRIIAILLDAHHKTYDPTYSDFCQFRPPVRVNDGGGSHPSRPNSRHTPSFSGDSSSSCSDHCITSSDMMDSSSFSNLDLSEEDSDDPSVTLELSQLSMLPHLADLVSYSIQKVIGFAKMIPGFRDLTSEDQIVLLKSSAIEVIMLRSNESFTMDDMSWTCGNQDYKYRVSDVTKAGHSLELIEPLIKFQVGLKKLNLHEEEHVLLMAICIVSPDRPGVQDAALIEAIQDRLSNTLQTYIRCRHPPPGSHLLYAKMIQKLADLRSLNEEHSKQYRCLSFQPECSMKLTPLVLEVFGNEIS
Procedure, shortened: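 Antagonist-mode beta-lactamase reporter assay: HEK293T VDR-UAS-bla cells were exposed to titrated compound alongside 1-alpha,25-dihydroxyvitamin D3 at 3 nM final for 16 h. Values were normalized to the 50 nM agonist control and DMSO basal, with IC50 and efficacy from Hill equation fits.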

[16] = target: Vitamin D3 receptor (Homo sapiens) (UniProt P11473); assay: qHTS assay for small molecule agonists of vitamin D receptor signaling (AID 588543);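 note: 0% = DMSO basal and 100% = reference agonist control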
Procedure, shortened: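 qHTS in agonist mode: compound titrations stimulate a VDR-driven β-lactamase reporter in HEK293T cells over 16 h at 37 °C. Response normalized to 50 nM 1α,25-dihydroxyvitamin D3 = 100%, DMSO = 0%; Hill fitting gives EC50 and maximal response.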

[17] = qHTS assay for small molecule agonists of retinoid X receptor alpha signaling (AID 588544); details: HEK293T RXRa-UAS-bla, beta-lactamase reporter, 18 h; 530 nm emission;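 for activation: 0% = DMSO basal wells and 100% = reference agonist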
[18] = target: Retinoic acid receptor RXR-alpha (Homo sapiens) (UniProt P19793); assay: as above
Retinoic acid receptor RXR-alpha (Homo sapiens), sequence (P19793 whole entry, looked up): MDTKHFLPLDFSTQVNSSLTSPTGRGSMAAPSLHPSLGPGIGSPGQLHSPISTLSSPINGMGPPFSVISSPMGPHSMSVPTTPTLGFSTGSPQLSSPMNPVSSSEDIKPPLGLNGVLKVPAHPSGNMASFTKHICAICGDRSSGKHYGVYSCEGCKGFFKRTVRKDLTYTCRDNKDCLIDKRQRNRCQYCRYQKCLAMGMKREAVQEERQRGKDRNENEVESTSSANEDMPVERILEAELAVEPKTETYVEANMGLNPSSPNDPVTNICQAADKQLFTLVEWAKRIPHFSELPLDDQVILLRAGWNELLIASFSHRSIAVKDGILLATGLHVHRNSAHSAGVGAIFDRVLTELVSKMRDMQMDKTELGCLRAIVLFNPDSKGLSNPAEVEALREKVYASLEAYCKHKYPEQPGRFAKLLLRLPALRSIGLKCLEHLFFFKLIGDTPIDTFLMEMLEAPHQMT

[19] = target: Thyroid hormone receptor beta (Homo sapiens) (UniProt P10828); assay: qHTS assay for small molecule agonists of thyroid hormone receptor beta signaling (AID 588545);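 note: 0% = DMSO only and 100% = 10 nM T3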
Thyroid hormone receptor beta (Homo sapiens), sequence (P10828 whole entry, looked up): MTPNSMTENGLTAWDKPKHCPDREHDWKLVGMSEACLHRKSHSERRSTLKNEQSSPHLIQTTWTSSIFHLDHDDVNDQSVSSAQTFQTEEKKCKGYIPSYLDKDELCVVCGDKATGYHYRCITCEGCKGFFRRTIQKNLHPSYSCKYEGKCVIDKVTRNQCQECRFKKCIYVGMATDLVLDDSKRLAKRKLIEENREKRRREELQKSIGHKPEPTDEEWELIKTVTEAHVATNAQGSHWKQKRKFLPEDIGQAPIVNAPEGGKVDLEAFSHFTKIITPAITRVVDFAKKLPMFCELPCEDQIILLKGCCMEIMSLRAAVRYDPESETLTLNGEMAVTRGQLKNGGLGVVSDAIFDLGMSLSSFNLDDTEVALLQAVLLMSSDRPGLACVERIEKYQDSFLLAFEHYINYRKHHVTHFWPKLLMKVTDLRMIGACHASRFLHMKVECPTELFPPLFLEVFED
Procedure, shortened: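 TR-UAS-bla GripTite HEK 293 cells (2500/well, medium with 2% charcoal/dextran FBS) were treated in agonist mode for 18 h at 37 C, titrated. Beta-lactamase was read by CCF4 ratio after 2 h; normalized to 10 nM T3 (100%) and DMSO, Hill-fitted for EC50 and efficacy.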

[20] = target: Thyroid hormone receptor beta (Homo sapiens) (UniProt P10828); assay: qHTS assay for small molecule antagonists of thyroid hormone receptor beta signaling (AID 588547; active = well fitted inhibition curve with a large enough effect in the signal ratio, with a control signal flat, not every such curve was filed as active; the % refers to the signal ratio;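 note: cells stimulated with 0.4 nM T3 agonist during compound exposure; series mostly up to about 77 µM; % is set by controls: 0 for no effect and ±100 for the full control effect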); details: TR-UAS-bla HEK293, beta-lactamase ratio, antagonist mode, 18 h
Procedure, shortened: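 Inhibition of T3-driven (0.4nM final) beta-lactamase reporter activity was measured over 0.59 nM to 92 uM compound after 18 h at 37 C. The cells were GripTite HEK293 TR-UAS-bla in charcoal/dextran-stripped serum, with CCF4 ratio read-out and IC50 from Hill fits.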

[21] = qHTS assay for small molecule activators of the p53 signaling pathway (AID 651743; active = well fitted activation curve with a large enough effect in the signal ratio, not every such curve was filed as active; the % refers to the signal ratio; note: series mostly up to about 92 µM; % of control where 0% means no effect); details: HCT-116 p53RE-bla, beta-lactamase FRET ratio, 16 h; activation: stronger effect = higher value
Procedure, shortened: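 After 16 hours compound treatment at 37 C, HCT-116 cells stably expressing p53RE-driven beta-lactamase were loaded with LiveBLAzer B/G FRET substrate for 2 hours at room temperature. Fluorescence intensity served as the p53 activation read-out.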

[22] = qHTS assay for environmental chemicals that activate the Aryl hydrocarbon Receptor (AhR) signaling pathway (AID 651777; active = well fitted curve in the direction sought with a large enough effect; an effect the other way counts as inactive or inconclusive; note: % of control where 0% means no effect; nearly all actives have a fitted effect of over 15% in size); details: 1A2-DRE human hepatoma cells, luciferase, 24 h; activation: stronger effect = higher value
Procedure, shortened: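 Quantitative HTS in stably transfected human liver-derived cells whose luciferase gene sits downstream of the CYP1A2 promoter and dioxin response element. After 24 hr exposure at 37 C, One-Glo luminescence was measured.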

[23] = qHTS assay for cell viability of the p53RE-bla HCT-116 cell line (AID 743292; active = well fitted curve in the direction sought with a large enough effect; an effect the other way counts as inactive or inconclusive; note: % is set by controls: 0 for no effect and ±100 for the full control effect; nearly all actives have a fitted effect of over 55% in size)
Procedure, shortened: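 Viability of compound-treated p53RE-bla HCT-116 cells is taken from ATP-dependent luciferase luminescence. Treatment lasts 16 h at 37 C after a 5 h settling period; detection follows 30 min at room temperature.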

[24] = target: Nuclear receptor subfamily 1 group I member 2 (Rattus norvegicus) (UniProt Q9R1A7); assay: qHTS assay for small molecule activators of the rat pregnane X receptor (rPXR) signaling pathway (AID 651751; call rule not given here; note: 0% is about no effect); details: rPXR reporter cells, luciferase (One-Glo), 24 h
Nuclear receptor subfamily 1 group I member 2 (Rattus norvegicus), sequence (Q9R1A7 whole entry, looked up): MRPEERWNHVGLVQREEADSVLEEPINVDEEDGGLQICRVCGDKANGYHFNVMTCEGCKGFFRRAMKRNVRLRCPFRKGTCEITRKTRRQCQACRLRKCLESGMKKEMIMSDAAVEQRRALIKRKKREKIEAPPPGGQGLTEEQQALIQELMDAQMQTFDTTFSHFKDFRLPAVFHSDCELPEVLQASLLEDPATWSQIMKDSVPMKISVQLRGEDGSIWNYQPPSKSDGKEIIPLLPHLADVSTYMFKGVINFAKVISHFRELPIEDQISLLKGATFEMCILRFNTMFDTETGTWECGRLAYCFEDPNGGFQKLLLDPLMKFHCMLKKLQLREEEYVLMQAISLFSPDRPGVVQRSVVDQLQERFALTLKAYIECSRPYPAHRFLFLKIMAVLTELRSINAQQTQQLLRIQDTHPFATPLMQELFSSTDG

[25] = target: Glucocorticoid receptor (Homo sapiens) (UniProt P04150); assay: qHTS assay for small molecule antagonists of glucocorticoid receptor signaling (AID 588533; active = well fitted inhibition curve with a large enough effect in the signal ratio, with a control signal flat, not every such curve was filed as active; the % refers to the signal ratio;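 note: cells stimulated with 2 nM dexamethasone as agonist; % is set by controls: 0 for no effect and ±100 for the full control effect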)
Procedure, shortened: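 Antagonist-mode qHTS: compound titrations added to GRE-bla HeLa cells, then dexamethasone 2 nM final; 18 h, 37 C. CCF4 FRET fluorescence normalized to dexamethasone and DMSO; IC50 from Hill fit.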

[26] = qHTS assay for small molecule agonists of the antioxidant response element (ARE) signaling pathway (AID 651741; active = well fitted activation curve with a large enough effect in the signal ratio; the % refers to the signal ratio; note: potency is the fitted concentration of half-maximal effect)
Procedure, shortened: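 Beta-lactamase reporter under ARE control in HepG2 cells, 2,000 per well, was induced by 16 h compound treatment at 37 C. Read-out was fluorescence from LiveBLAzer B/G FRET substrate after 2 h at room temperature.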

[27] = qHTS assay for small molecule antagonists of retinoid X receptor alpha signaling (AID 588546; active = well fitted inhibition curve with a large enough effect in the signal ratio, with a control signal flat, not every such curve was filed as active; the % refers to the signal ratio); details: HEK293T RXRa-UAS-bla, beta-lactamase ratio, antagonist mode; measured here: W530 green channel, cytotoxicity proxy
Procedure, shortened: (§2)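 Beta-lactamase reporter inhibition, read as CCF4 fluorescence ratio (ex 405, em 460/530 nm) after 2 h at RT. HEK293T UAS-bla cells, 2500/well, were stimulated with 9-cis-RA at 500 or 100 nM final alongside test compound for 18 h at 37 C.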

[28] = target: Retinoic acid receptor RXR-alpha (Homo sapiens) (UniProt P19793); assay: as above; details: HEK293T RXRa-UAS-bla, beta-lactamase ratio, antagonist mode
Procedure, shortened: as §2

Bile acid receptor (Homo sapiens), sequence (Q96RI1 whole entry, looked up): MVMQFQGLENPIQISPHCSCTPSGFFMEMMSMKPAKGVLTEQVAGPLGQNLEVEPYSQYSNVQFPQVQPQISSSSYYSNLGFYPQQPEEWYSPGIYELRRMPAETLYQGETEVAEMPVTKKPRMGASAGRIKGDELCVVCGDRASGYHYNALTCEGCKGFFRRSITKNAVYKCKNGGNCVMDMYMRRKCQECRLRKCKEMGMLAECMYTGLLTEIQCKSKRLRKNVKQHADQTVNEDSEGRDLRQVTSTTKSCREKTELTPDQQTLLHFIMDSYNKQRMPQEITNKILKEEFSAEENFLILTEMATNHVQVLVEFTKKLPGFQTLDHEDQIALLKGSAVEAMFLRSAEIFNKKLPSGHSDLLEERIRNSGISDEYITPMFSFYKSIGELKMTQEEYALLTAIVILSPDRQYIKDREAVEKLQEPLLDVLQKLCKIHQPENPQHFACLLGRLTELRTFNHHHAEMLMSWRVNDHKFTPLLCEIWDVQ

CO/N=C(/C1=NOCCO1)c1ccccc1Oc1ncnc(Oc2ccccc2Cl)c1F
active: Potency [1] 35.5 µM | Potency [4] 25.1 µM
inactive: activation [2] 7.75% | activation [3] -11.9% | activation [5] 4.67% | max response [6] 18.3% | Potency [7] | max response [8] 16.2% | max response [9] 6.13% | outcome [10]

CCCSP(=O)(OCC)Oc1ccc(Br)cc1Cl (stereo not given)
5.89%: max response [12]
inactive: Potency [1] | outcome [11] | Potency [13] | Potency [14] | Potency [15] | outcome [16] | Potency [18] | Potency [19] | activity change % (negative = inhibition) [20] 3.3% | activation [21] 3.94% | activation [5] 0.74% | activation [22] 3.36% | max response [6] -0.001% | max response [8] -7.9% | max response [9] -22.2% | Potency [23] | max response [24] 7.3% | outcome [10]
0.651%: max response [17]

CCC(CC)Nc1c([N+](=O)[O-])cc(C)c(C)c1[N+](=O)[O-]
-38.2%: max response [12]
inactive: Potency [1] | activation [3] -2.05% | Potency [25] | outcome [11] | Potency [13] | Potency [14] | Potency [4] | Potency [15] | outcome [16] | Potency [18] | Potency [19] | activity change % (negative = inhibition) [20] -5.09% | activation [21] -0.326% | activation [5] -1.58% | activation [22] 4.64% | max response [6] -0.0369% | Potency [7] | max response [8] -7.95% | max response [9] -2.98% | Potency [23]
active: Potency [26] 27.3 µM

CS(=O)(=O)NC(=O)c1cc(Oc2ccc(C(F)(F)F)cc2Cl)ccc1[N+](=O)[O-]
inactive: Potency [1] | Potency [14] | Potency [15] | outcome [16] | Potency [18] | Potency [19] | max response [28] -2.65% | activity change % (negative = inhibition) [20] -8.1% | activation [21] -3.62% | activation [22] 0.872% | max response [6] -2.59% | Potency [7] | max response [9] -3.04% | Potency [23] | max response [24] -4.18% | outcome [10]
-6.47%: max response [27]

Cc1cc2nc(N)sc2cc1C
inactive: activation [2] 0.811%

C#CCC1=C(C)[C@H](OC(=O)[C@H]2[C@H](C=C(C)C)C2(C)C)CC1=O
25.2%: max response [12]
inactive: Potency [1] | activation [2] 1.85% | outcome [11] | Potency [13] | Potency [14] | Potency [15] | outcome [16] | Potency [18] | Potency [19] | max response [28] -4.47% | activation [21] 1.18% | activation [22] 9.06% | max response [6] 3.44% | Potency [7] | max response [9] -10.8% | Potency [23]
11.7%: max response [17]
-0.262%: max response [27]
active: Potency [26] 61.1 µM
